Shown are actives, neighbours in structure and some others; about 7.3% of the full set was active somewhere.
FLuc modulator: qHTS profiling assay for firefly luciferase inhibitor/activator using purifed enzyme and Km concentrations of substrates (counterscreen for miR-21 project). Potency, µM (highest dose often 57.5 µM), actives largely listed as inhibitors. Luciferin 4-monooxygenase (Photinus pyralis), P08659. actives 6.9% (n = 360,000). purified FLuc, Km substrates, luminescence inhibition; note: nearly all actives have a fitted effect of over 55% in size
Target sequence (P08659 whole entry, looked up): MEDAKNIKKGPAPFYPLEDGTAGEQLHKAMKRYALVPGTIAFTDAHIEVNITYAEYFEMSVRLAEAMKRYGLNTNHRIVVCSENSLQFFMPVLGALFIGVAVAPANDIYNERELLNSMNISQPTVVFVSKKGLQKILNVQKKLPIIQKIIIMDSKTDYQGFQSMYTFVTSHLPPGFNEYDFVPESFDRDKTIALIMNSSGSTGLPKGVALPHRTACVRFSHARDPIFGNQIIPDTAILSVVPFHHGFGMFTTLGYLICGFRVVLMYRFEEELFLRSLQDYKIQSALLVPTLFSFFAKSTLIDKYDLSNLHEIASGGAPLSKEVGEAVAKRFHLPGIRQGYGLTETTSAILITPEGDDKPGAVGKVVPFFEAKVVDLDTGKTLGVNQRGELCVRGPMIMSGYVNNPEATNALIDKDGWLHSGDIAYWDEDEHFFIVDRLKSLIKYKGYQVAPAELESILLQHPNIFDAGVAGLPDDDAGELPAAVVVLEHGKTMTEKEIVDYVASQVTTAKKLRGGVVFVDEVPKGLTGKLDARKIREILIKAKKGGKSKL
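Purified P. pyralis luciferase (10nM final) with 10uM D-luciferin and 10uM ATP (Km levels) in 50mM Tris acetate pH 7.5, 10mM Mg acetate, 0.01% Tween-20, 0.05% BSA; qHTS 6-point titration, ~60 µM downward; luminescence read.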
ELG1 genotoxic: qHTS screen for small molecules that induce genotoxicity in human embryonic kidney (HEK293T) cells expressing luciferase-tagged ELG1 | HEK293T ELG1-luciferase reporter, luminescence, 16 h | Potency, µM (highest dose often 46 µM), usual class: activators | actives 1.3% (n = 330,000); note: nearly all actives have a fitted effect of over 60% in size
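HEK293T cells expressing luciferase-tagged ELG1 were exposed to compound or DMSO vehicle for 16 hr at 37 °C and 5% CO2. Luciferase activity was then measured with ONE-Glo after 30 min at room temperature.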
Rab9 promoter act: qHTS Assay for Rab9 Promoter Activators; Potency, µM (doses to about 9.22 µM), usual class: activators; Huh7 Rab9 promoter-luciferase reporter, luminescence, 24 h; actives 2.8% (n = 320,000); note: nearly all actives have a fitted effect of over 60% in size
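Promoter activation is measured as luciferase luminescence in Huh7 cells stably transfected with a Rab9 promoter–luciferase construct, following 24 h compound exposure at 37 °C and 10 min reagent incubation at ambient temperature.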
SMN2 splice enh: qHTS Assay for Enhancers of SMN2 Splice Variant Expression; HEK293 SMN2-luciferase splicing reporter, luminescence, 30-36 h; Potency, µM (titrated, usually from 46.1 µM), most hits filed as activators; actives 2.8% (n = 210,000); AID 1458, 2008; note: nearly all actives have a fitted effect of over 55% in size
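qHTS luciferase splicing reporter: luminescence rises when SMN2 exon 7 is included in transfected HEK293 cells. Compound exposure lasted 30-36 h at 37C, with 4.5 mM final sodium butyrate as control, followed by a ONE-Glo read.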
uPA generation: qHTS for Inhibitors of Cell Surface uPA Generation; AID 540303, 2011; actives 0.31% (n = 330,000); cell surface uPA generation assay, qHTS; Potency, µM (doses to about 38.3 µM), actives largely listed as inhibitors; active = well fitted inhibition curve with a large enough effect; inconclusive = small, poorly fitted or top-dose-only effect; inactive = no such curve, though single readings can be large or run the other way; tested in mouse RAW 264.7 cells; note: nearly all actives have a fitted effect of over 55% in size
NPC1 promoter act: qHTS Assay for NPC1 Promoter Activators; AID 485313, 2010; Potency, µM (titrated, usually from 9.22 µM), hits mostly activators; Huh7 NPC1 promoter luciferase reporter, 24 h; actives 2.4% (n = 320,000); note: nearly all actives have a fitted effect of over 60% in size
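Huh7 cells stably carrying NPC1 promoter–luciferase, plated in Opti-MEM with 10% FBS for 2 h, were exposed to compound in DMSO for 24 h at 37 °C; luciferase reagent was added for 10 min and luminescence read.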
Hits are given with their value; - = inactive; ? = inconclusive; . = no result given; [ ] = remark or other dose. Unless noted, calls come from the whole dose curve; as a rule, active = well fitted curve in the direction sought with a large enough effect; inconclusive = small, poorly fitted or top-dose-only effect, or another doubt; inactive = no such curve, though single readings can be large; an effect the other way counts as inactive or inconclusive.

SMILES	FLuc modulator	ELG1 genotoxic	Rab9 promoter act	SMN2 splice enh	uPA generation	NPC1 promoter act
O=C(Nc1cccnc1)c1ccccc1O	15µM	-	-	-	-	-
Fc1cccc(F)c1-c1nc(-c2ccncc2)no1	17µM	?	2µM	.	-	?
Cc1ccc(C2NC(=O)c3c(sc4c3CCN(C)C4)N2)o1 (configuration not stated)	-	-	-	-	-	-
COc1ccc2c(c1)CC/C(=C/c1ccncc1)C2=O	13.5µM	-	-	-	-	-
Cc1ccc(C(=O)Cn2nnc(-c3ccccc3)n2)cc1	19µM	-	-	.	-	-
Cc1ccccc1-c1noc(-c2ccccc2C(=O)N2CCCC2)n1	-	-	-	-	-	-
CC(=O)c1ccc(N2CCN(C(=O)CCc3nnc4n(C)c(=O)c5sccc5n34)CC2)cc1	-	.	.	-	.	.
CCOc1ccc(C(=O)N2CCCCC2CCN2CCOCC2)cc1 (configuration not stated)	-	.	.	-	.	.
COc1ccccc1N1CCN(C(=O)c2oc3ccccc3c2NC(=O)C(C)Oc2ccccc2)CC1 (configuration not stated)	-	.	.	.	.	.
COc1ccc(Nc2nc3c(S(=O)(=O)c4ccccc4)nnn3c3ccc(Cl)cc23)c(OC)c1	-	.	.	-	.	.
Cc1cnc(C(=O)Nc2ccccc2-n2cccc2)cn1	-	-	-	-	-	-
CCOc1ccc2nc(N3CCCCCC3)sc2c1	1.1µM	?	1µM	7.9µM	.	1.1µM
N#Cc1c(/N=C/N2CCOCC2)sc2c1CCCCC2	5.4µM	5.8µM	2.5µM	11µM	-	4µM
Cc1ccc(S(=O)(=O)C(CNC(=O)COc2ccccc2)c2cccs2)cc1 (configuration not stated)	-	.	.	.	.	.
N/C(=N\OC(=O)CSc1ccccc1)c1ccc([N+](=O)[O-])cc1	19µM	?	-	?	?	-
Cc1ccsc1-c1ccnc(-n2cccc2)n1	?	-	-	-	-	-
COc1ccc(-c2noc(CNS(=O)(=O)c3ccc(Br)cc3)n2)cc1OC	-	.	.	-	.	.
CC(=O)Nc1cccc(OCC(=O)Nc2sccc2C(N)=O)c1	8.49µM	?	1.12µM	.	-	2.51µM
Cc1ccc2oc(Nc3nc(C)c(C)c(C)n3)nc2c1	11µM	?	2.5µM	.	-	1.6µM
COc1cc(OC)cc(C(=O)NNC(=S)Nc2ccccc2OC)c1	21µM	-	-	-	-	-
Cc1ccc(/C(N)=N/OC(=O)C23CC4CC(CC(C4)C2)C3)cc1	9.5µM	-	?	-	-	-
CCOC(=O)Cc1csc(NC(=O)COc2ccccc2OC)n1	-	-	-	.	-	-
O=C1c2ccccc2C(=O)N1c1ccc(-c2nc3ccccc3o2)cc1	?	-	4.5µM	.	.	?
O=C(N/N=C/c1ccc(OC(F)F)cc1)c1ccc(CSc2nc3ccccc3[nH]2)cc1	17µM	-	-	-[1.84 µM]	-	-
COc1ccc(-n2ncc3c(NCc4ccco4)ncnc32)cc1	9.5µM	?	1.4µM	?	.	2.2µM
SMILES	FLuc modulator	ELG1 genotoxic	Rab9 promoter act	SMN2 splice enh	uPA generation	NPC1 promoter act
COc1nc(Cl)nc(Cl)c1Cl (tested in a mixture with another compound)	.	.	.	-[9.22 µM]	.	.
CCOC(=O)c1ccc(NC(=O)c2csc3c2CCCC3)cc1	?	.	.	-	.	.
Cc1[nH]c2ccccc2c1/C=N/Nc1cccc(C(=O)O)c1	2.7µM	?	2µM	.	-	1.6µM
Cc1ccc(C(=O)N/N=C/c2ccc(-c3cccc(Cl)c3)o2)cn1	?	-	-	.	-	-
COc1ccc(C(=O)COC(=O)c2cc(-c3cccs3)nc3ccccc23)cc1	2.7µM	.	.	-	.	.
COc1cc2c(cc1NC(=O)COC(=O)Cn1cnc3ccccc31)oc1ccccc12	19µM	23µM	?	-	-	-
COc1cc(/C=N/NC(=O)c2ccc(-n3cccc3)cc2)ccc1O	21µM	-	-	-	-	-
CC(=O)c1ccc(NC(=S)NNC(=O)c2ccncc2)cc1	19µM	-	-	-	-	-

Compound activity deposited in PubChem BioAssay by National Center for Advancing Translational Sciences (NCATS).
